# Compound activity from PubChem.
# Cycloheximide cs – counter-screen hit for Shiga toxin inhibitors, cycloheximide; cell reporter, cycloheximide protein synthesis inhibition counterscreen; 12% of 300,000 active; AID 2314; max response, %; in the data active = max response mostly above about 13%, no sharp cut-off; inactive = mostly below about 14%; also: read at 38.3 µM for the half of the compounds with a filed dose; 0% is about no effect
# Pf growth 48h – P. falciparum growth inhibition at 48 hours (one generation). AID 504832. 5.9% of 310,000 active. Potency, µM (highest dose often 28.7 µM), for inactives: at the highest dose activity change, negative = inhibition, actives largely listed as inhibitors. P. falciparum luciferase growth in erythrocytes, 48 h; also: potency is read from the fitted curve at half-maximal effect; % is scaled to controls: 0 for no effect and ±100 for the full control effect
#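 Read-out is firefly luciferase luminescence from an integrated reporter in P. falciparum, so falling signal marks reduced parasite growth. Infected erythrocytes were at 2% hematocrit and 0.1% parasitemia (final) in Albumax-supplemented RPMI 1640.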
# Shiga toxin inh – Shiga toxin inhibition | Vero cells, Shiga toxin protein synthesis inhibition reporter | inhibition, % at 38.7 µM | 9.2% of 290,000 active | AID 2315; in the data active = inhibition mostly above about 28%, no sharp cut-off; inactive = mostly below about 43%; also: 0% is about no effect
# HCMV antiviral – blocks human cytomegalovirus replication; HFF cells, HCMV-luciferase reporter, 72 h; stronger effect = lower value; activity change, negative = inhibition, % at 57.5 µM; AID 1259415; 4.5% of 410,000 active; in the data active = activity change below about -60%; inconclusive = no clear call, values can overlap the other calls; inactive = above about -39%; also: % is scaled to controls: 0 for no effect and ±100 for the full control effect
#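 Compounds were evaluated in HFFs infected with an HCMV luciferase reporter virus (MOI 1 PFU/cell). Luciferase in lysates collected 72 h post infection served as the replication measure.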
# Pf growth 96h – P. falciparum growth inhibition at 96 hours. 6.9% of 320,000 active. AID 504834. P. falciparum luciferase reporter growth, 96 h. Potency, µM (titrated, usually from 28.7 µM), without a hit: top-dose activity change, negative = inhibition, usual class: inhibitors; also: potency is read from the fitted curve at half-maximal effect; % is scaled to controls: 0 for no effect and ±100 for the full control effect
#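 Parasite growth measured via integrated firefly luciferase reporter in P. falciparum. Infected erythrocytes at 2% hematocrit, 0.05% parasitemia final were treated 96 hours at 37 C under 5% CO2, and luminescence was read.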
# An asterisk follows results filed as active; i = inactive; ? = inconclusive; / = no result shown; + = active, no number. Most compounds without a hit are left out; they make up all but 20% or so of the library. Unless noted, calls follow the shape of the dose curve; as a rule, active = well fitted inhibition curve with a large enough effect; inconclusive = small, poorly fitted or top-dose-only effect, or another doubt; inactive = no such curve, though single readings can be large or run the other way.
SMILES,Cycloheximide cs,Pf growth 48h,Shiga toxin inh,HCMV antiviral,Pf growth 96h
CC(=O)Nc1ccc(C(=O)N/N=C/c2ccccc2OC(=O)c2ccc(Cl)cc2)cc1,23,?,-9,38,104%
COc1ccc(/C=N/NC(=S)N[C@H]2CC3CCC2C3)cc1 (stereo partly specified),13*,4.1µM*,18,?,5.2µM*
COc1cc(/C=N/NC(=O)CC(=O)NC2CCCCC2)ccc1O,-2,25%,-6,?,?
COc1ccc(C(CC(=O)Nc2ccccc2OC)n2cccc2)cc1 (stereo unspecified),-1,-10%,34,-23,?
O=C(NC1CCCCC1)N1CCN(c2ccc(Cl)cc2)CC1,6,?,-9,-27,1.9µM*
COc1ccccc1CCNC(=O)/C(=C/c1cccnc1)NC(=O)c1ccccc1,-2,-11%,-9,-14,10µM*
CCn1c(=O)c2cc(C(=O)Nc3cc(C)c(Cl)cc3OC)sc2c2ccccc21,/,/,/,-106*,/
O=C(N/N=C\c1ccoc1)c1ccco1,35*,11%,61*,21,12%
O=[N+]([O-])c1cccc(N=Cc2ccccc2)c1,/,/,/,-16,/
O=C(O)c1cccc(N/N=C/c2ccc(-c3ccccc3)cc2)c1,67*,i,191*,109,331%
COc1cccc(C2CC(c3cccc(OC)c3)n3nc(N)nc3N2)c1 (stereo unspecified),-1,2%,3,-14,12µM*
CC(=O)c1cccc(NC(=O)c2cnccn2)c1,1,43%,-2,23,?
COc1ccccc1/C=C1/SC(=S)N(CCC(=O)Nc2cccnc2)C1=O,36*,16%,10*,-19,?
COc1cc2c(=O)n(-c3ccc(C)cc3)c(=O)n(CC(=O)c3ccc4c(c3)OCO4)c2cc1OC,2,12µM*,11,?,38%
COc1ccc(NC2CCCN(C(=O)CCC(=O)c3ccc(F)cc3)C2)cc1 (stereo unspecified),47*,?,72,23,-5%
Cc1ccccc1C(=O)OCc1cc(=O)n2c(C)csc2n1,/,/,/,0,/
Cc1ccsc1/C=N/NC(=O)c1ccc([N+](=O)[O-])cc1,24*,-9%,-3,-8,2%
Cc1noc2nc(-c3cccs3)cc(-c3nnc4n3CCCCC4)c12,-2,16%,-16,/,12µM*
COc1ccc(C(=O)N/C(=C\c2ccccc2)C(=O)Nc2ccccc2C(=O)O)cc1,/,/,/,-10,/
O=C1/C(=C/c2ccc(O)cc2)COc2ccccc21,29*,108%,45*,-14,38%
CCN1CCN(c2ccccc2NC(=O)c2ccc(-n3cccn3)cc2)CC1,/,?,/,49,-24%
O=C1/C(=C/c2ccc(O)c(O)c2)SC(=S)N1Nc1ccccc1,11,?,31,/,147%
O=C(Nc1ccc(F)cc1)N[C@H]1CC[C@@]23CCCN2C(=O)CCC[C@H]3C1Cc1ccccc1 (stereo partly specified),/,/,/,8,/
C/C=C1\COC(C(=O)NCCN2CCOCC2)(C(F)(F)F)C=C1C=C(C)C (stereo unspecified),12,/,11,/,/
O=C(NC1CCS(=O)(=O)C1)c1ccc(-c2ccc(Br)cc2)o1 (stereo unspecified),19*,/,35,-13,?
SMILES,Cycloheximide cs,Pf growth 48h,Shiga toxin inh,HCMV antiviral,Pf growth 96h
O=C(COC(=O)c1cn(-c2ccccc2)nc1-c1cccnc1)NC1CC1,-3,0%,1,23,-6%
Cc1cccc(OCC(=O)N/N=C/c2cc([N+](=O)[O-])ccc2N2CCOCC2)c1,-2,1%,5,9,40%
O=C(Cc1ccccc1)NN1C(=O)/C(=C/c2ccccc2C(=O)O)SC1=S,-1,37%,20,1,12µM*
Cc1cccc(Cn2c(=O)n(-c3cc(C)cc(C)c3)c(=O)c3oc4ccccc4c32)c1,/,/,/,-25,/
Cc1cc(C)n(-c2ccc(Cl)c(C(=O)Nc3ccc(OC(F)(F)F)cc3)n2)n1,-1,10%,27,2,27%
COCCNC(=O)c1c(N)n(Cc2ccco2)c2nc3ccccc3nc12,-4,13µM*,-7,20,13µM*
CC1=CC2=NC(=O)/C(=C\c3ccc(OC(=O)c4ccco4)cc3)C(=N)N2O1,8,7%,-14,-15,0%
CCN(CC)S(=O)(=O)c1ccc(C(=O)OCn2c(SC)nnc(C)c2=O)cc1,-1,2%,-9,-27,-3%
CN(Cc1ccccc1)C(=O)COc1ccc(Br)cc1Cl,20*,6%,38,-35,29%
Cc1ccc(CNC(=O)CN(Cc2cccs2)C(=O)C2(C)CC(=O)N=C3C=CC=CN32)cc1 (stereo unspecified),-2,11%,-10,-77*,1.7µM*
Oc1cc(-c2ccccc2)c2ccccc2c1,-5,?,-4,-11,12µM*
CN(C)S(=O)(=O)c1ccc(NC(=O)/C=C/c2ccccc2Cl)cc1,1,?,2,?,?
CC(C(=O)NC1CCCCC1)N1CCN(C)CC1 (stereo unspecified),-4,-9%,1,-5,-1%
O=C1/C(=C/c2ccc(F)cc2)CCC1C1CCCC1 (stereo unspecified),41*,86%,75*,-34,?
O=C(NC12CC3CC(CC(C3)C1)C2)N1CCC(n2nnc3ccccc32)CC1,-3,?,-11,44,9.3µM*
CN(C)CCNC(=O)C(=O)Nc1ccc2c(c1)N(S(=O)(=O)c1cccs1)CCC2,/,?,/,-25,13µM*
N#CCCN(C(=O)CCl)c1cccc(Cl)c1,-1,?,-21,13,5.2µM*
OC(c1ccc(F)c(F)c1)c1nc(-c2ccccc2)cs1 (stereo unspecified),/,/,/,2,/
O=C(CSc1nc2ccccc2nc1N1CCCC1)Nc1ccc(F)cc1,7,?,17,-65*,?
COC(=O)CC1Oc2ccc(Cl)cc2-n2cc(-c3ccc(F)cc3)nc21 (stereo unspecified),/,/,/,-20,/
CCN(CC)CCCN1C(=O)CSC1c1ccc([N+](=O)[O-])cc1 (stereo unspecified),-4,2%,-4,-102*,-24%
CCCOC(=O)c1ccccc1C(=O)OCCC,/,14%,/,-36,39%
CCC(=O)N1CCc2cc(Br)cc(S(=O)(=O)CCC(=O)NCC3CCCO3)c21 (stereo unspecified),-3,?,3,-109*,?
CC(=O)Nc1ccc(S(=O)(=O)Nc2nnc(Cc3ccc(Cl)cc3)s2)cc1,-4,-10%,-4,-12,-28%
COc1cc(/C(C)=N/NC(=O)Cc2c(C)[nH][nH]c2=O)ccc1O,-4,-5%,-8,-67*,20%
SMILES,Cycloheximide cs,Pf growth 48h,Shiga toxin inh,HCMV antiviral,Pf growth 96h
CNC(=O)COc1ccc(C=O)cc1OC,-1,-9%,-6,26,4%
CC(C)c1nc(C#N)c(NCCCn2ccnc2)o1,5,15%,-16,-29,/
CCOC(=O)N1CCN(C(=O)c2ccc(NC(C)=O)cc2)CC1,-2,12%,2,9,69%
Cc1ccc(Cc2c(C)nn(-c3nc(C)c(C(=O)N4CCCCC4C)s3)c2C)cc1 (stereo unspecified),/,/,/,12,/
COC(=O)c1ccccc1NC(=S)NC(NC(=O)c1ccccc1[N+](=O)[O-])C(Cl)(Cl)Cl (stereo unspecified),-4,5%,-5,32,7.4µM*
CCn1c(SCC(=O)Nc2ccc(F)cc2)nc2ccccc2c1=O,-5,/,5,-69*,?
